In the library only some 11% were active in any assay of this set; here they are far more common.
HPGD block – inhibitors of human 15-hydroxyprostaglandin dehydrogenase (HPGD) | hit rate 4.3% among 150,000 | purified HPGD, NADH fluorescence kinetic, PGE2 substrate | AID 894 | Potency, µM, inactives show top-dose activity change, negative = inhibition, actives largely listed as inhibitors | P15428; active = well fitted inhibition curve with a large enough effect, not every such curve was filed as active; inconclusive = small, poorly fitted or top-dose-only effect, or another doubt; inactive = no such curve, though single readings can be large or run the other way; note: potency is the fitted concentration of half-maximal effect; % is set by controls: 0 for no effect and ±100 for the full control effect
Target sequence (P15428 whole entry, looked up): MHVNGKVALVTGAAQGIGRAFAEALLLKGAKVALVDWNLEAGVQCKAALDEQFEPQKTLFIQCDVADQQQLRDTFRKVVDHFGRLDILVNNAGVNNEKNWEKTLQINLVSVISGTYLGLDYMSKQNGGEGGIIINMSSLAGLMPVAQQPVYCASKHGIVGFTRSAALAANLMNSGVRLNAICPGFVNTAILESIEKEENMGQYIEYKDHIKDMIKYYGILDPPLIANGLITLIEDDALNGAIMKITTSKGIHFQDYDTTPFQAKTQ
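NADH formation kinetics: reaction with 30 uM PGE2 and 1 mM NAD+ (final), 20 nM enzyme, Tris-HCl pH 8 with Tween 20, after 15 min compound preincubation at room temperature. Fluorescence change, last versus first of five reads.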
ALDH1A1 block – inhibitors of human aldehyde dehydrogenase 1A1. P00352. Purified ALDH1A1, NADH fluorescence, propionaldehyde substrate. Potency, µM (doses to about 75.3 µM), for the others: top-dose activity, negative = inhibition, usual class: inhibitors. hit rate 7.3% among 220,000. AID 1030; active = well fitted inhibition curve with a large enough effect, not every such curve was filed as active; inconclusive = small, poorly fitted or top-dose-only effect, or another doubt; inactive = no such curve, though single readings can be large or run the other way;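 note: potency is the fitted concentration of half-maximal effect; plate controls were no enzyme wells and a reference inhibitor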
RGS12 GoLoco inh – blocks human Gai1 binding to RGS12 GoLoco peptide, red readout. P63096. Gai1:RGS12 GoLoco peptide FP, rhodamine, 10 min. Potency, µM (top dose mostly 61.6 µM), for inactives: top-dose activity, negative = inhibition, usual class: inhibitors. hit rate 0.44% among 230,000. AID 880; active = well fitted inhibition curve with a large enough effect, not every such curve was filed as active; inactive = no such curve, though single readings can be large or run the other way; note: potency is the fitted concentration of half-maximal effect; % is set by controls: 0 for no effect and ±100 for the full control effect; nearly all actives have a fitted effect of over 30% in size
Target sequence (P63096 whole entry, looked up): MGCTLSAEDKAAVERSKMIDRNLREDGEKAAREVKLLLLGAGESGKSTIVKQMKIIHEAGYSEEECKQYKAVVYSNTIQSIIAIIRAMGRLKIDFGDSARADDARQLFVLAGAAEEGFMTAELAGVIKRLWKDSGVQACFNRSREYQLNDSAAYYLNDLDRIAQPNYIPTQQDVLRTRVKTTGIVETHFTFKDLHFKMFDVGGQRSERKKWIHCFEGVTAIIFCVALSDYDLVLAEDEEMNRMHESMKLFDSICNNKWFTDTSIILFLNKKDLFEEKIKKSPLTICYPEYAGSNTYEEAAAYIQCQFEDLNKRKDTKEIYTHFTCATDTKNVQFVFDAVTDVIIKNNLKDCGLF
HTT cytoprotect – cytoprotection in Huntington HTT-Q103 PC12 cell model. PC12 HTT-Q103 induced, cytoprotection, ATP luminescence, 40 h. Potency, µM (doses to about 56.4 µM), for the others: cytoprotection (ATP increase), usual class: activators. hit rate 0.14% among 230,000. AID 1471; note: potency is the fitted concentration of half-maximal effect; % of control where 0% means no effect; nearly all actives have a fitted effect of over 45% in size
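Readout: ATPlite luminescence (ATP level). Model: stable PC12, inducible Htt exon1 Q103-GFP. Inducer: tebufenozide, 100 nM final. Compounds: dose series. No G418 in medium.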
HttQ103 aggreg – inhibitors of mutant huntingtin aggregate formation in PC12 cells. Potency, µM (titrated, usually from 46.1 µM), for inactives: at the highest dose activity change, negative = inhibition, actives largely listed as inhibitors. hit rate 1.1% among 220,000. PC12 HttQ103-GFP aggregates, Acumen cytometry, 40 h; note: potency is the fitted concentration of half-maximal effect; % is set by controls: 0 for no effect and ±100 for the full control effect; nearly all actives have a fitted effect of over 60% in size
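Steps: seed 1500 PC12 HTTQ103-GFP cells/well; add tebufenozide, 100 nM final; add compound titration; add ATPLite reagent; quantify GFP aggregates by laser scanning cytometry.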
PNC assembly inh – inhibitors of perinucleolar compartment assembly; PC3M PTB-GFP, PNC prevalence imaging, 16 h; hits give low values; activity change (PNC), negative = inhibition, % at 10 µM; hit rate 3.1% among 140,000;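 active = readout at or below -70, meaning at least 70% loss of cells showing the perinucleolar compartment, a nuclear body marking cancer cells; inconclusive = readout between -30 and a set limit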;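 note: plate controls were DMSO wells for no effect and camptothecin positive control wells for full effect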
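Read-out is percentage of cells bearing a perinucleolar compartment, from automated 20x imaging of fixed, Hoechst-stained PC3M PTB-GFP cells. Cells were seeded 4 h, then exposed 16 h to compound (23 nl of library stock) in duplicate plates.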
* = called active by the depositor; ? = inconclusive; . = not tested or not shown; [ ] = another dose, or the depositor's remark. Unless noted, calls come from the whole dose curve; as a rule, active = well fitted curve in the direction sought with a large enough effect; inconclusive = small, poorly fitted or top-dose-only effect, or another doubt; inactive = no such curve, though single readings can be large; an effect the other way counts as inactive or inconclusive.

SMILES	HPGD block	ALDH1A1 block	RGS12 GoLoco inh	HTT cytoprotect	HttQ103 aggreg	PNC assembly inh
CCCn1c(N)c(C(=O)CSc2nnc(Cc3ccccc3)o2)c(=O)n(C)c1=O	-10%	4%	5%	39%[10 µM]	12%	-100*
CN(C)S(=O)(=O)c1cccc(C(=O)Nc2cc(Cl)cc(Cl)c2)c1	-14%	?	6%	-22%	?	?
CCc1ccc[n+](-c2[nH]c(=O)sc2/C=N/NC([S-])=Nc2ccccc2)c1	.	14µM*	.	4%[10 µM]	0%	-25
COc1ccccc1-n1nnnc1SCc1cc2c(cc1Br)OCO2	?	4.5µM*	6%	-9%	?	-27
O=C(Nc1nccs1)c1ccc(Br)o1	25µM*	?	-3%	-5%[10 µM]	-3%	-100*
CCOC(=O)C1=C(C)N(CC(C)C)C(=O)C1	.	?	13%	9%[10 µM]	3%[9.22 µM]	.
CCN(CC)S(=O)(=O)c1cc(NC(=O)C(CC(C)C)NC(N)=O)ccc1C (stereo not given)	.	4%	0%	16%[10 µM]	19%	.
O=C(CCl)Nc1ccc2c(c1)OCO2	.	1.6µM*	-1%	-220%	?	.
CC(C)(C)c1ccc(S(=O)(=O)N2CC(=O)Nc3ccccc32)cc1	-14%	?	-2%	12%	14%[9.22 µM]	-26
CCc1sc(/C=C(/C#N)C(N)=S)cc1[N+](=O)[O-]	.	2.2µM*	124%	-6%	9%	.
Cc1nnc(SCc2c(Cl)cccc2[N+](=O)[O-])s1	.	-3%	1%	.	7%	.
COC(=O)c1ccc(/C=N/OCC(=O)NC2CCCCCCC2)cc1	28µM*	-4%	4%	-4%	-12%	46
CCCc1nc2ccccc2c2nc(N)nn12	-22%	-3%	0%	-18%	-5%	10
O=c1cc(-c2ccco2)nc(-c2cccs2)o1	-18%	14µM*	5%	5%	-7%[9.22 µM]	-9
O=C(CCCn1c(=S)[nH]c2ccccc2c1=O)NC1CCCC1	14µM*	?	-4%	3%	-10%	1
CCN1CCc2c(sc(NC(=S)NC(=O)c3ccco3)c2C(N)=O)C1	.	7.9µM*	22%	9%[10 µM]	-1%[9.22 µM]	.
COc1ccc(NCC(=O)Nc2ccc(Br)cc2F)c(OC)c1	.	1.6µM*	8%	-15%[10 µM]	-14%[9.22 µM]	.
CN(c1ccc(C(=O)N2CCCCC2)cc1)S(=O)(=O)c1ccccc1	0.45µM*	2%	-6%	2%	?	22
Cc1cc([N+](=O)[O-])cnc1NC(C)c1ccccc1 (stereo not given)	-16%	22µM*	-16%	-23%	?	61
Cc1ccc(S(=O)(=O)n2nc(OC(=O)C3CCCCC3)cc2N)cc1	-13%	?	-5%	-20%	-13%	-16
CC(C)CNC(=S)NC1CCCC1	-7%	8%	7%	-20%	?	-26
CCN(CC)c1ccc(/C=N/NS(=O)(=O)c2ccc(C)c([N+](=O)[O-])c2)cc1	.	20µM*	.	21%[10 µM]	16%	?
CCCCNc1nc(C)nc2c1nc(-c1ccccc1)n2CCN(C)C	?	?	3%	-66%	.	.
Oc1ccccc1C1=NOC(O)(C(F)F)C1 (stereo not given)	16µM*	1%	2%	-16%	?	?
Cc1nc2cnc(Oc3ccccc3)nc2n(-c2ccccc2)c1=O	-10%	22µM*	10%	-11%	.	.
SMILES	HPGD block	ALDH1A1 block	RGS12 GoLoco inh	HTT cytoprotect	HttQ103 aggreg	PNC assembly inh
CCOC(=O)c1ccc(NC(=S)N(CCCN2CCCC2)Cc2cccs2)cc1	.	5%	-3%	-30%	6%	.
CNC(=O)c1c(N)sc2c1CCCCC2	32µM*	25µM*	17%	0%	-2%	?
O=C(Nc1ccccc1)N1CC[C@@]2(CCCN(C(=O)c3cccc(F)c3)C2)C1	-1%	-3%	0%	14%	.	.
Cc1c(NS(=O)(=O)c2ccc(C(=O)NCc3ccccc3)cc2)c(=O)n(-c2ccccc2)n1C	.	-4%	6%	-8%	2%	.
C(=N\N1CCN(Cc2cccc3ccccc23)CC1)/c1cccnc1	-7%	-9%	-20%	-39%	?	21
COc1cc(CNc2ncnc3c2[nH]c2ccc(C)cc23)cc(OC)c1	.	.	-6%	12%[10 µM]	-11%[9.22 µM]	.
CC(C)(CSc1ncccn1)NS(=O)(=O)c1ccccc1	.	?	16%	0%	-16%	.
Cc1nc2c(cc1C(=O)N/N=C/c1ccc(O)c(O)c1)c(=O)n(C)c(=O)n2C	-3%	4%	-14%	-25%[10 µM]	?	-89*
CCCCn1nnnc1SCC(=O)Nc1ccc(F)cc1	-5%	?	3%	-5%	-8%	8
N/C(Cc1ccc(Cl)c(Cl)c1)=N\OC(=O)c1ccc(Br)o1	.	7%	-2%	-14%[10 µM]	-4%[9.22 µM]	.
COc1c2c(nc3occc13)C(CC=C(C)C)(OC)C(O)CC2 (stereo not given)	7%	1%	10%	24%[10 µM]	4%	-100*
Nc1ccc(N2CCCCC2)c(S(=O)(=O)Nc2ccccc2Cl)c1	.	.	-6%	8%[10 µM]	2%[9.22 µM]	.
COc1ccc(OC)c(NC(=O)C(=S)NC2CCCCC2)c1	.	8.9µM*	15%	-85%	0%[9.22 µM]	.
O=C(Cn1cc(C(F)(F)F)ccc1=O)N1CCN(S(=O)(=O)c2ccccc2)CC1	-12%	6%	2%	-4%[10 µM]	4%	8
O=C(Nc1ccc(Cl)cn1)C1COc2ccccc2O1 (stereo not given)	.	22µM*	9%	-3%[10 µM]	-12%[9.22 µM]	.
Cc1ccc(S(=O)(=O)CCC(=O)OCc2ccccc2F)cc1	.	?	20%	8%[10 µM]	11%	.
COc1cccc(OCC(=O)O)c1	.	5%	6%	3%	2%	.
CC(C)Cn1c(SCC(=O)N2CCc3ccccc3C2)nc2cc(Cl)ccc2c1=O	-7%	10µM*	-6%	14%[10 µM]	10µM*	1
CC(=O)Nc1ccccc1	-7%	8%	-58%	-51%	5%	.
O=S(=O)(c1ccccc1)c1nc(-c2ccco2)oc1N1CCCCCC1	?	0.2µM*	55%	20%[10 µM]	-1%	13

Compound activity (PubChem)
